# Test results published in paper PMC5700166.
# Target: GST-Hu-p50 (Homo sapiens, UniProt P19838 7-356)
# Assay: protein-binding microarray (PBM); PBM: ~300 nM protein, 6 mM HEPES pH 7.8, 80 mM KCl, 0.5 mM EDTA, 0.5 mM EGTA, 6% glycerol, 35 ng/ul poly-dIdC, 1% milk, 1 h, room temperature; Ap Aiptasia and Nv Nematostella (sea anemones) / Co Capsaspora / Aq Amphimedon (sponge) / Dm Drosophila / Hu human; RHD is the Rel homology domain; high values mean tight binding
# Conditions: dsDNA, one strand shown
# Sequence of GST-Hu-p50 (P19838 7-356): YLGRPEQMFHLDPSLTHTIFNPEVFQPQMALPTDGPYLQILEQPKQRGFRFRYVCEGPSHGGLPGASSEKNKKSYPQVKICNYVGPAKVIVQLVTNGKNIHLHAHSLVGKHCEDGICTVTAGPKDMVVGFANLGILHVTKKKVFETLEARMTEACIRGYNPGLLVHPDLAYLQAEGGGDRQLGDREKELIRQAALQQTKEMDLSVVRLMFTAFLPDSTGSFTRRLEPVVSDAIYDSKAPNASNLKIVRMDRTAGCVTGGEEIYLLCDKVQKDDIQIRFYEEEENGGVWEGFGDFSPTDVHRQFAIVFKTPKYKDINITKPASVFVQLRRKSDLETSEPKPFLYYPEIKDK
row,Sequence,binding signal
1,CCGATTAACATCAAAGTTTTCCCTGATGTTAATCGGGTCTTGATTCGCTTGACGCTGCTG,4.49 z-score
2,CCGATTAACATCACATTTCCCCATGATGTTAATCGGGTCTTGATTCGCTTGACGCTGCTG,5.25 z-score
3,CCGATTAACATCAGAGGTGCTTCTGATGTTAATCGGGTCTTGATTCGCTTGACGCTGCTG,1.84 z-score
4,CCGATTAACATCACCCATTTCCGTGATGTTAATCGGGTCTTGATTCGCTTGACGCTGCTG,1.88 z-score
5,CCGATTAACATCAGATTATCCCCTGATGTTAATCGGGTCTTGATTCGCTTGACGCTGCTG,4.03 z-score
6,CCGATTAACATCACCATTATAGGTGATGTTAATCGGGTCTTGATTCGCTTGACGCTGCTG,1.68 z-score
7,CCGATTAACATCACTATTTTCCCTGATGTTAATCGGGTCTTGATTCGCTTGACGCTGCTG,3.18 z-score
8,CCGATTAACATCAACGTTTTCCCTGATGTTAATCGGGTCTTGATTCGCTTGACGCTGCTG,3.09 z-score
9,CCGATTAACATCAGAAATCCCAATGATGTTAATCGGGTCTTGATTCGCTTGACGCTGCTG,2.35 z-score
10,CCGATTAACATCACCCTTGGGAATGATGTTAATCGGGTCTTGATTCGCTTGACGCTGCTG,1.55 z-score
11,CCGATTAACATCAGGAAATACCATGATGTTAATCGGGTCTTGATTCGCTTGACGCTGCTG,1.08 z-score
12,CCGATTAACATCAGAAAATTTCCTGATGTTAATCGGGTCTTGATTCGCTTGACGCTGCTG,1.69 z-score
13,CCGATTAACATCAGGGAAAAACCTGATGTTAATCGGGTCTTGATTCGCTTGACGCTGCTG,4.95 z-score
14,CCGATTAACATCACAAAAAATTTTGATGTTAATCGGGTCTTGATTCGCTTGACGCTGCTG,1.65 z-score
15,CCGATTAACATCACGGGGTTGCCTGATGTTAATCGGGTCTTGATTCGCTTGACGCTGCTG,1.21 z-score
16,CCGATTAACATCAATTGGGAAATTGATGTTAATCGGGTCTTGATTCGCTTGACGCTGCTG,2.69 z-score
17,CCGATTAACATCAGGATATACCCTGATGTTAATCGGGTCTTGATTCGCTTGACGCTGCTG,1.53 z-score
18,CCGATTAACATCAGGCATGCCCCTGATGTTAATCGGGTCTTGATTCGCTTGACGCTGCTG,1.89 z-score
19,CCGATTAACATCAGGGATTCCACTGATGTTAATCGGGTCTTGATTCGCTTGACGCTGCTG,1.75 z-score
20,CCGATTAACATCACCGTTCCGATTGATGTTAATCGGGTCTTGATTCGCTTGACGCTGCTG,1.04 z-score

row,Sequence,binding signal
1,CCGATTAACATCAAGGGAAAAAATGATGTTAATCGGGTCTTGATTCGCTTGACGCTGCTG,4.89 z-score
2,CCGATTAACATCAAATTCCCACGTGATGTTAATCGGGTCTTGATTCGCTTGACGCTGCTG,2.98 z-score
3,CCGATTAACATCAATTTTTTCCCTGATGTTAATCGGGTCTTGATTCGCTTGACGCTGCTG,4.43 z-score
4,CCGATTAACATCAAGGGAAAATATGATGTTAATCGGGTCTTGATTCGCTTGACGCTGCTG,4.8 z-score
5,CCGATTAACATCAAAAAATTCCTTGATGTTAATCGGGTCTTGATTCGCTTGACGCTGCTG,1.55 z-score
6,CCGATTAACATCAGGAAAGTCCATGATGTTAATCGGGTCTTGATTCGCTTGACGCTGCTG,1.14 z-score
7,CCGATTAACATCAGGGAAACTACTGATGTTAATCGGGTCTTGATTCGCTTGACGCTGCTG,3.85 z-score
8,CCGATTAACATCAAAAATTCCCATGATGTTAATCGGGTCTTGATTCGCTTGACGCTGCTG,5.24 z-score
9,CCGATTAACATCAGGGGATAATATGATGTTAATCGGGTCTTGATTCGCTTGACGCTGCTG,4.49 z-score
10,CCGATTAACATCACAATAACGGGTGATGTTAATCGGGTCTTGATTCGCTTGACGCTGCTG,1.74 z-score
11,CCGATTAACATCACCGGAATTTCTGATGTTAATCGGGTCTTGATTCGCTTGACGCTGCTG,2.22 z-score
12,CCGATTAACATCAGGAATTGCCCTGATGTTAATCGGGTCTTGATTCGCTTGACGCTGCTG,1.09 z-score
13,CCGATTAACATCACCGTTTAGGTTGATGTTAATCGGGTCTTGATTCGCTTGACGCTGCTG,1.22 z-score
14,CCGATTAACATCAAATTTCCAGGTGATGTTAATCGGGTCTTGATTCGCTTGACGCTGCTG,1.2 z-score
15,CCGATTAACATCAACGTTTCCCCTGATGTTAATCGGGTCTTGATTCGCTTGACGCTGCTG,5.04 z-score
16,CCGATTAACATCAAGAGTTCCCCTGATGTTAATCGGGTCTTGATTCGCTTGACGCTGCTG,5.23 z-score
17,CCGATTAACATCAGGGAACGCCCTGATGTTAATCGGGTCTTGATTCGCTTGACGCTGCTG,2.04 z-score
18,CCGATTAACATCAGGGGATTAAATGATGTTAATCGGGTCTTGATTCGCTTGACGCTGCTG,4.87 z-score
19,CCGATTAACATCAGGGGAACTAATGATGTTAATCGGGTCTTGATTCGCTTGACGCTGCTG,4.28 z-score
